Screening data deposited in PubChem BioAssay by National Center for Advancing Translational Sciences (NCATS).
Compounds with a hit are over-represented: about 1% of the library has one in this group of screens.
RXFP1 antag: blocks the human relaxin receptor RXFP1; HEK293-RXFP1, relaxin-stimulated cAMP HTRF, 30 min; active compounds read low; activity change, negative = inhibition, % at 57.5 µM; 0.59% of 350,000 active;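 active = activity change of -60% or lower, but not beyond a set lower limit; inconclusive = change between -60% and -40%, or beyond the set limit; inactive = change above -40%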
gsp agonist: activates gsp, the McCune-Albright syndrome mutation. gsp mutant cells, cAMP HTRF, 30 min. Potency, µM (doses to about 76.9 µM), hits mostly activators. 0.13% of 340,000 active; active = well fitted activation curve with a large enough effect; inconclusive = small, poorly fitted or top-dose-only effect, or another doubt; inactive = no such curve, though single readings can be large or run the other way; cell line not stated here;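 note: phosphodiesterase inhibitor Ro 20-1724 added with compounds to block cAMP breakdown; nearly all actives have a fitted effect of over 60% in size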
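Cells in DMEM/10% FBS with G418 were pretreated with compounds in DMSO plus […] (300 uM stock) for 30 min at 37C. cAMP was measured by HTRF (cAMP-d2 plus anti-cAMP antibody-K) after 30 min at room temperature.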
RXFP1 agonist: activates the human relaxin receptor RXFP1; Q9HBX9; HEK293T-RXFP1 cAMP TR-FRET, 30 min; response scale: percent of porcine relaxin response, buffer zero; Potency, µM (series often up to 57.5 µM), usual class: activators; 0.3% of 370,000 active; active = well fitted activation curve with a large enough effect; inconclusive = small, poorly fitted or top-dose-only effect; note: nearly all actives have a fitted effect of over 60% in size
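cAMP rise read by TR-FRET after 30 min, 37C compound exposure (up to 58 uM) in RXFP1-transfected HEK293 cells with Ro 20174 present. EC50 from Hill-equation fits, with 29 nM porcine relaxin as 100% and buffer as basal.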
gsp antagonist: gsp mutant antagonism; Potency, µM (series often up to 76.9 µM), actives largely listed as inhibitors; 0.4% of 340,000 active; gsp-mutant cells, cAMP HTRF, 30 min; calls by dose curve; cell line not stated here;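 note: intracellular cAMP measured with PDE inhibitor Ro 20-1724 present during compound exposure; nearly all actives have a fitted effect of over 65% in size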
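Measurement of cellular cAMP by homogeneous time-resolved fluorescence following a 30 min compound exposure at 37C. The PDE inhibitor […] was present throughout; the assay buffer was DPBS with 0.05% BSA and 0.005% Tween 20.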
TSHR antag: antagonists of human thyroid stimulating hormone receptor; activity change, negative = inhibition, % at 11.5 µM; TSHR-expressing cells, TSH-stimulated cAMP HTRF, 2 h; active compounds read low; 0.2% of 330,000 active;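 active = activity change below a set negative limit, meaning inhibition stronger than a set level, cut at about -70% in these data; inconclusive = activity change between two set negative limits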
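Read-out is FRET at 665 nm (cryptate excitation 337 nm) from a cryptate-tagged anti-cAMP antibody, competed by cell cAMP against cAMP-d2. Compounds are tested on freshly harvested TSHR cells challenged with 4nM TSH (EC80) for 2 hours at 37 deg C.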
Each line names hits and unclear results; the compound was inactive in the other large screens; ! = not confirmed by another sample.

Cc1cccc(NC(=O)C2CCN(S(=O)(=O)c3c(C)c(C)cc(C)c3C)CC2)n1	RXFP1 antag -78.8
N#CCCn1nc(-c2ccccc2)cc1Nc1ccccc1NC(=O)C(F)(F)F	none (no result: RXFP1 antag)
O=C(Nc1nc2cc3c(cc2s1)OCCO3)C1CCCCC1	RXFP1 antag -68.1, gsp agonist inconclusive
CC(=O)C1CCC2C3CC=C4CC(SC(=N)N)CCC4(C)C3CCC12C (stereo not given)	RXFP1 antag -105 (no result: RXFP1 agonist, TSHR antag)
O=C(NC1=C(Nc2ccc(Cl)cc2)C(=O)c2ccccc2C1=O)c1ccccc1	none
COc1cc(NC(=O)CN2c3ccccc3S(=O)(=O)c3ccccc32)cc(OC)c1	none (no result: gsp agonist, gsp antagonist, TSHR antag)
O=C(Nc1ccc(Cl)c(Cl)c1)c1ccccc1	gsp antagonist 11.2µM (no result: RXFP1 antag, gsp agonist)
O=C(COc1ccccc1F)Nc1cc(S(=O)(=O)Nc2cccc(Cl)c2)ccc1O	gsp antagonist 35µM
CN(Cc1ccccc1C#N)S(=O)(=O)c1cccs1	none
O=C(Nc1ccc(Cl)cc1)Nc1ccc(Cl)c(Cl)c1	TSHR antag -73.8 (no result: gsp agonist)
CCOC(=O)c1c(CSC(=N)N)n(-c2ccccc2)c2cc(Br)c(OC(C)=O)cc12	RXFP1 antag -61
Cc1cccc(NC(=O)CN2C(=O)CCn3nc(-c4cccn4C)cc32)c1C	none (no result: gsp agonist, gsp antagonist, TSHR antag)
COc1ccc(S(=O)(=O)n2nc(C)c(S(=O)(=O)N3CCCCC3)c2C)cc1	none (no result: RXFP1 antag, gsp agonist, gsp antagonist, TSHR antag)
Cc1ccc(OC(F)F)c(NC(=O)Nc2cccc(C(F)(F)F)c2)c1	gsp antagonist 35.5µM
Cc1nc2ccc(NC(=O)c3cccnc3)cc2s1	none
COC(=O)C1C(=O)c2c([nH]c(C(=O)OC3CCCCC3)c2C)CC1C (stereo not given)	none (no result: RXFP1 antag)
Cc1cc(C)n(-c2nc(Nc3ccccc3C(F)(F)F)nc(-n3nc(C)cc3C)n2)n1	RXFP1 antag inconclusive, gsp antagonist 28µM
CCCN(C(=O)c1ccco1)c1nnc(-c2cccc(C)c2)s1	none
COc1ccc(CNC(=O)c2nc(S(=O)(=O)Cc3ccccc3)ncc2Cl)cc1	RXFP1 antag -118.8!, gsp antagonist inconclusive
CC(C)CC(=O)NC(=S)Nc1cccc2nsnc12	RXFP1 antag -69.6, gsp antagonist inconclusive
CCN(C(=O)CSc1nc(C)nc2sc(C)c(C)c12)c1ccc(F)cc1	gsp agonist inconclusive
Cc1ccc(NC(=S)N(Cc2cccc(Br)c2)CC2CCC(C(=O)O)CC2)cc1 (stereo not given)	gsp antagonist inconclusive
O=[n+]1c2c(n([O-])c3cc(F)c(N4CCCC4)cc31)CCC2	gsp antagonist 40µM (no result: RXFP1 agonist, TSHR antag)
CCC(Sc1nc2cc3c(cc2c(=O)n1CCCCCC(=O)NCc1ccc2c(c1)OCO2)OCO3)C(=O)NCCCOC (stereo not given)	RXFP1 antag -112.8 (no result: gsp agonist, gsp antagonist, TSHR antag)
O=C(NCc1ccccc1)c1nc(S(=O)(=O)Cc2ccccc2)ncc1Cl	RXFP1 antag -113.4!
O=C(CSc1nnc2ccccn12)N1CCc2ccccc2C1	gsp agonist inconclusive
CCn1c(=NC(=O)c2ccc(S(=O)(=O)N3CCCC3)cc2)sc2cc(Br)ccc21	none (no result: RXFP1 antag, gsp agonist, gsp antagonist, TSHR antag)
Cc1ccc(-c2nc3ccc([N+](=O)[O-])cc3[nH]2)cc1	gsp antagonist inconclusive
COc1ccccc1N1CCN(CC(O)COc2ccc(C)cc2C(C)(C)C)CC1 (stereo not given)	RXFP1 antag -83 (no result: gsp agonist, gsp antagonist, TSHR antag)
O=[N+]([O-])c1ccc2nc(-c3ccc(Cl)cc3)[nH]c2c1	gsp antagonist 35.5µM
CCc1ccc(NC(=O)Cn2c(=O)n(CCC(=O)NCCc3ccc(OC)c(OC)c3)c(=O)c3ccccc32)cc1	none (no result: RXFP1 antag, gsp agonist, gsp antagonist, TSHR antag)
COc1ccc(OCCN2C(=O)c3ccccc3C2=O)c([N+](=O)[O-])c1	gsp agonist 10µM
Cc1ccccc1S(=O)(=O)Cc1ccc(C(=O)N(C)C2CCCCC2)o1	gsp agonist inconclusive, gsp antagonist 50.1µM
CC1=C/C(=N\OS(=O)(=O)c2ccccc2)C(C)=CC1=O	RXFP1 antag inconclusive, gsp antagonist 28µM, TSHR antag -84
CCc1cc2c(=O)c(-c3ccc4c(c3)OCCO4)coc2cc1OS(C)(=O)=O	RXFP1 antag -84.4, gsp antagonist inconclusive
Cn1cc([N+](=O)[O-])cc1-c1nc2ccccc2n1C	none
Cc1nc(Nc2ccc(Cl)cc2Cl)sc1C(=O)Nc1ccccc1	gsp antagonist inconclusive
